In the library only some 2.9% were active in any assay of this set; here they are far more common.
PAFAH1B3 FP inh – blocks human PAF acetylhydrolase 1B catalytic subunit 3. inhibition, % at 3.39 µM. 340,000 tested, 0.28% active. recombinant PAFAH1B3, FP-rhodamine probe, fluorescence polarization. AID 492972. Q15102;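 active means inhibition above the screen-wide average of all tested compounds plus 3 SD, cut at about 25% in these data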
Fam108B inh – blocks mouse Fam108B hydrolase in RBBP9 counter-screen. AID 1947. 300,000 tested, 0.33% active. inhibition, % at 9.51 µM. recombinant Fam108B, FP-Rh probe fluorescence polarization;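 active means inhibition above the screen mean inhibition plus 3 SD, computed separately per campaign, cut at about 18% in these data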;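 further: inhibitors lower polarization as less probe binds the enzyme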
PAFAH2 FP inh – inhibitors of human PAFAH2; inhibition, % at 3.39 µM; 340,000 tested, 0.99% active; recombinant PAFAH2, FP-rhodamine activity probe, fluorescence polarization;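 active means inhibition above the mean over all tested compounds plus 3 SD, cut at about 30% in these data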;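 further: inhibitors block probe labeling of enzyme so polarization drops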
PME-1 primary – PME-1 (human) inhibition; inhibition, % at 5.9 µM; Q9Y570; recombinant PME-1, FP-Rh probe fluorescence polarization; 320,000 tested, 0.53% active;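 active means inhibition above the campaign mean of all compounds plus 3 SD, cut at about 26% in these data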;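 further: competitive labeling of PME-1 active site by serine hydrolase directed probe; inhibitors block probe labeling so polarization falls and inhibition rises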
PAFAH1B2 inh – PAFAH1B2 (human) inhibition; inhibition, % at 3.39 µM; AID 492953; P68402; 340,000 tested, 1.2% active; recombinant PAFAH1B2, FP-rhodamine activity probe, fluorescence polarization;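 active means inhibition above the mean of all tested compounds plus 3 SD, cut at about 24% in these data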
Target sequence (P68402 whole entry, looked up): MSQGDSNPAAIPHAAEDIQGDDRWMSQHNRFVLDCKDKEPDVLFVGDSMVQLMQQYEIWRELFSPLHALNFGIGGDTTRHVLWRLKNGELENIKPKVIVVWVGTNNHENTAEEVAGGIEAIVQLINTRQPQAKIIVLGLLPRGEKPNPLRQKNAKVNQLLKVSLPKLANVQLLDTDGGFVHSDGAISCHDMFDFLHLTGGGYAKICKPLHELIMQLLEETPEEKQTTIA
pPAFAH FP inh – inhibitors of human plasma PAF acetylhydrolase (pPAFAH). Q13093. recombinant pPAFAH, FP-rhodamine probe fluorescence polarization. inhibition, % at 3.39 µM. 330,000 tested, 1.5% active;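 active means inhibition above the mean inhibition across the screen plus 3 SD, cut at about 25% in these data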;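 further: inhibitors block binding of the rhodamine activity-based probe so polarization drops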
Target sequence (Q13093 whole entry, looked up): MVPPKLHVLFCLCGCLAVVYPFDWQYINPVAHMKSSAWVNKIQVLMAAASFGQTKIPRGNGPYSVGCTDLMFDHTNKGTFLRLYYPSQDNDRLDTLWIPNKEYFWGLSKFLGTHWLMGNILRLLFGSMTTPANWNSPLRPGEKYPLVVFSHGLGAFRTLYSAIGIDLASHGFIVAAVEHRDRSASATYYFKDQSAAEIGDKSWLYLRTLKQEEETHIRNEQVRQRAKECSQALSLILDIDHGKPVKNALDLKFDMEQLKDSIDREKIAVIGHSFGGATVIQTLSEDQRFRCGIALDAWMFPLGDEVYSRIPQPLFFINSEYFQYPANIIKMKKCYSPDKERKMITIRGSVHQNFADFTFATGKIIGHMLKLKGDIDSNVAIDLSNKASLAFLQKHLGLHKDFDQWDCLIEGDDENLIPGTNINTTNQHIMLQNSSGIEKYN
Of the large screens only hits and unclear results are named; the others gave an inactive call.

Cc1ccc(C(=O)NCC(=O)OCC(=O)Nc2cc(S(=O)(=O)N3CCOCC3)ccc2C)cc1	none
O=C(CSc1ccc(Cl)cc1)c1ccco1	pPAFAH FP inh 29.1
Cc1ccc(NC(=O)C(=O)Nc2ccc(C)cn2)nc1	none
Cc1ccc(NS(=O)(=O)c2ccc3c(c2)NC(=O)CO3)c(C)c1	none
COc1ccc2nc(NNC(=O)COc3ccccc3)sc2c1	none
N#CC(C#N)=C1C=C2C=C(N3CCCCC3)CCC2CC1 (stereo not given)	none (no result: PAFAH1B3 FP inh, PAFAH2 FP inh, PAFAH1B2 inh)
Nc1ccccc1NC(=O)NC(=O)c1ccccc1	none
Cc1cc(C(=O)OCC(=O)Nc2cc(S(=O)(=O)N(C)C)ccc2C)c2ccccc2n1	PME-1 primary 28
O=C(OCCOCCN=C1NS(=O)(=O)c2ccccc21)c1ccccc1Br	PME-1 primary 34
Cc1cc(NC(=O)C(C)SCC(=O)OC(C)C(=O)Nc2ccc(F)cc2Cl)no1 (stereo not given)	none
Cc1ccc(C(=O)NCC(=O)N2CCN(c3cccc(Cl)c3)CC2)s1	none (no result: Fam108B inh, PME-1 primary)
O=C(OCc1nnc(-c2ccc(Cl)cc2)o1)c1ccncc1	none
COc1ccc(NS(=O)(=O)c2ccc(NC(=O)C3CCCO3)cc2)cc1 (stereo not given)	pPAFAH FP inh 26
COCc1nnc(NC(=O)CCCOc2ccccc2)s1	pPAFAH FP inh 34.4
Cc1ccsc1CN(C)CC(=O)Nc1ccccc1C(=O)NC1CC1	none (no result: Fam108B inh, PME-1 primary)
Cc1c(N/N=C(\C#N)C(=O)c2ccc(Cl)cc2)c(=O)n(-c2ccccc2)n1C	none
O=C(COC(=O)CNC(=O)c1ccccc1)NCc1ccc2c(c1)OCO2	none (no result: Fam108B inh, PME-1 primary)
O=c1[nH]c2ccc(S(=O)(=O)N3CCC(Cc4ccccc4)CC3)cc2o1	PAFAH1B2 inh 28.6
CCn1c(C)nc2cc(C(=O)N/N=C/c3cccc(O)c3O)ccc21	none
S=c1[nH]nc(-c2ccccc2)n1/N=C/C=C/c1ccco1	pPAFAH FP inh 31.1
O=C(CSc1ccccc1)NC(=O)NCc1ccccc1	PAFAH1B2 inh 32
Cc1nc(C)c(C(=O)Nc2nc3c(C)cccc3s2)o1	pPAFAH FP inh 29.5
CCOc1ccccc1N1CCN(C(=O)NCc2ccc(Cl)cc2)CC1	none
Cn1cccc1C1C=C(c2ccc(C(C)(C)C)cc2)Nc2ncnn21 (stereo not given)	none
CC(=O)c1cccc(NC(=O)CSc2ncc(C(=O)Nc3ccccc3)c(=O)n2C)c1	pPAFAH FP inh 31
O=C(COC(=O)c1ccc([N+](=O)[O-])cc1)NC1CCCC1	none
CN(C)S(=O)(=O)c1cccc(C(=O)Nc2cc(Cl)ccc2O)c1	PAFAH1B2 inh 24
O=C1NNC(c2ccccc2)=N/C1=C\c1ccco1	pPAFAH FP inh 26.4
CCC(C)c1ccccc1NC(=O)COC(=O)c1ccc(N2CCCC2)c([N+](=O)[O-])c1 (stereo not given)	PAFAH2 FP inh 79, pPAFAH FP inh 30
O=C(COC(=O)C12CC3CC(CC(Cl)(C3)C1)C2)Nc1ccc2[nH]c(=O)[nH]c2c1	PAFAH1B2 inh 28 (no result: Fam108B inh)
Cc1nc(N)nc(N)c1/C=C/C(C)(C)c1ccc(Cl)cc1	PAFAH1B2 inh 42 (no result: Fam108B inh, PME-1 primary, pPAFAH FP inh)
CCOc1ccccc1NC(=O)CSc1n[nH]c(N)n1	none
CNC(=O)c1cc(C(=O)c2ccc(Cl)cc2)c(Br)[nH]1	PAFAH1B2 inh 37
Cc1ccc(C)c(OCCC(=O)OCC(=O)NNC(=O)c2ccccc2)c1	pPAFAH FP inh 31 (no result: Fam108B inh)
CCOc1ccc(CCNC(=O)COC(=O)c2ccc(OC)c(OC)c2OC)cc1OCC	none
CC(=O)NC(=O)COC(=O)c1ccc2ncsc2c1	none
CCCc1ccc2oc(C(=O)N3CCC(COC)C3)c(C)c2c1 (stereo not given)	pPAFAH FP inh 27
Oc1ccc(/C=N/Nc2ccc3ccccc3c2)c(O)c1	pPAFAH FP inh 25
NC(=O)/C(=C/c1ccco1)C(N)=S	pPAFAH FP inh 26
Nc1ccc(O)c(-c2nc3ccccc3s2)c1	pPAFAH FP inh 34
CN(CC(=O)Nc1ccccc1Br)C(=O)c1cc([N+](=O)[O-])ccc1N1CCOCC1	PAFAH1B3 FP inh active, PAFAH2 FP inh 138.9, PAFAH1B2 inh 175.5
N#CC1=C(N)OC2=C(C(=O)CCC2)C1c1cc2c(cc1Br)OCO2 (stereo not given)	none
O=C(CSc1ccccc1)NCC1(N2CCCCC2)CCCCC1	pPAFAH FP inh 34
Cc1cccc2cc(C#N)c(SCC#N)nc12	PME-1 primary 31
CCOc1ccc2c3c(c(=O)oc2c1OCC)CCCC3	none
O=C(N1CCCC1)C12CC3CC(CC(Cl)(C3)C1)C2	none
CCOC(=O)C1CCCN(C(=O)Cc2c(C(=O)O)[nH]c3ccccc23)C1 (stereo not given)	PAFAH1B2 inh 34
Cc1nc(SCC(=O)NC(=O)NCc2ccccc2)nc(C)c1C	none
CCn1c(C(=O)O)c(CC(=O)N(C)c2ccc(OC)cc2OC)c2ccccc21	none
Cc1cc(NC(=O)CCC(=O)N(c2ccccc2)C2(C(=O)NC3CCCCC3)CCCC2)no1	PAFAH1B2 inh 26
COc1cc(C2Nc3ccc4ncccc4c3C3=C2C(=O)CCC3)cc(OC)c1O (stereo not given)	none
O=C(O)c1cc(S(=O)(=O)NC(Cc2c[nH]c3ccccc23)C(=O)O)ccc1Cl (stereo not given)	PAFAH1B2 inh 25
O=C(NCc1ccccc1)c1ccc(NC(=O)C2CCCCC2)cc1	none (no result: Fam108B inh, PME-1 primary, pPAFAH FP inh)
O=c1[nH]c2c(s1)C(c1ccco1)C1C3CCC(C3)C1S2 (stereo not given)	PAFAH1B2 inh 57.4
Cc1c(C(=O)OCC(=O)NC(=O)NC2CCCCC2)cccc1[N+](=O)[O-]	none (no result: Fam108B inh, PME-1 primary)
N=c1c(S(=O)(=O)c2ccc(Cl)cc2)cc2c(=O)n3ccccc3nc2n1CCN1CCOCC1	PAFAH1B2 inh 37
O=C(COc1ccc(F)cc1)NCC1(N2CCCCC2)CCCCC1	none (no result: Fam108B inh, PME-1 primary, pPAFAH FP inh)
COc1ccc(-c2cc3cc(C(=O)O)ccn3c2C(=O)c2ccccc2)cc1	none
CC(=O)Nc1ccc(NC2=CC(=O)c3ccccc3C2=O)cc1	none
COCCN=C1Sc2nc3cc(C)c(C)cc3cc2CN1Cc1cccs1	none
Cc1c(Br)c([N+](=O)[O-])nn1CC(=O)NC1CCCCCC1	none
CC(=O)N1CCN(c2ccc(Oc3ccc([N+](=O)[O-])c(C(F)(F)F)c3)cc2)CC1	pPAFAH FP inh 24.7
Oc1ccc(-c2nc3ccccc3s2)c(O)c1	none
COc1ccc(NS(=O)(=O)c2ccc(C)c(C(=O)N(C)Cc3ccc(C)cc3)c2)cc1	pPAFAH FP inh 28

Screening data deposited in PubChem BioAssay by The Scripps Research Institute Molecular Screening Center.
